As usually defined, the inhibition is the change of the read-out against control, counted positive when it falls.

The structures appear in SMILES notation. Active and inactive are the calls of the source. No rule for the calls is given here.

In the experiment the target is Pantothenate synthetase (Mycobacterium tuberculosis (strain ATCC 25618 / H37Rv)) (UniProt P9WIL5). The experiment in a line: Recombinant Mtb pantothenate synthetase (PanC) inhibitors, coupled enzyme, confirmatory (AID 375).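 Also: 0% = full reaction with vehicle and 100% = no enzyme background.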 To be noted: coupled enzyme assay; at 10 µM, hits give high values.
Sequence of Pantothenate synthetase (Mycobacterium tuberculosis (strain ATCC 25618 / H37Rv)) (P9WIL5 whole entry, looked up): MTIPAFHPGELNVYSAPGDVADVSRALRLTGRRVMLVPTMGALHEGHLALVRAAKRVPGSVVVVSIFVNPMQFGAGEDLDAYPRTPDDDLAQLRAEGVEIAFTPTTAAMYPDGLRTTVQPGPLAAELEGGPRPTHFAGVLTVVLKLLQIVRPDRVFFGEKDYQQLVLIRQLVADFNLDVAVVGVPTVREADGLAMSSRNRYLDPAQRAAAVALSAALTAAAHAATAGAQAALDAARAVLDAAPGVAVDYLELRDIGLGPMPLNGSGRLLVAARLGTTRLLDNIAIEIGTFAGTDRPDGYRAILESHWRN
Regarding `CCc1nnc(NC(=O)c2cc3c(s2)CCCCC3)s1`, the inhibition was 0% (inactive).
With `COc1ccc(-c2noc(CCCC(=O)O)n2)cc1`, the inhibition is 8% (inactive).
Consider `COc1cc(NC(=O)c2cc(CC(C)C)on2)c(OC)cc1Cl`, for which the inhibition is 5% (inactive).
As for `Cc1c(C)n(C)c2ccc(C(=O)NCc3cccs3)cc12`, the inhibition was 0% (inactive).
Take `COc1ncnc2c1N=C1CC(C)(C)CC(N)=C1S2`: the inhibition is 0% (inactive).
On to `CCSc1nc(O)c(C2OC(=O)c3c2ccc(OC)c3OC)c(=O)n1-c1ccccc1` (stereo not given), for which the inhibition is 0% (inactive).
As to `Cc1cc(C)c2cc3c(ccn3C3OC[C@H](O)[C@H](O)[C@H]3O)cc2n1` (stereo not given in full), the inhibition was 4% (inactive).
In the case of `CCCC(CCC)C(=O)OC1C[C@H]2CC[C@@H](C1)[N+]2(C)C` (stereo not given in full), the inhibition was 0% (inactive).
The figure for `CC(C)CNC(=O)c1ccccc1NC(=O)c1ccc(CN2CCOCC2)cc1` is 3% (inactive); for `CCC(C)(C)NC(=O)C(OC(=O)c1ccco1)c1ccccc1OC` (stereo not given) it is 0% (inactive).
Regarding `COCCCNC(=O)c1ccc2c(c1)OCO2`, the inhibition is 1% (inactive).
As for `CCOC(=O)C1=C(CSc2nc(C)cc(C)c2C#N)OC(N)=C(C#N)C1c1cccs1` (stereo not given), the inhibition was 2% (inactive).
The figure for `COc1ccc(NC(=O)c2cc(C3CC3)on2)c(OC)c1` is 0% (inactive).
Take `CCCCNC(=O)c1nnn(-c2ccccc2)c1N`: the inhibition was 0% (inactive).
With `CC(C)(C)NCC(O)COc1cccc2c1C[C@H](O)[C@H](O)C2` (stereo not given in full), the inhibition is 0% (inactive).
Under `COc1ccc(NC(=O)CSc2nnc(-c3ccncc3)n2CC2CCCO2)c(OC)c1` (stereo not given) stands 4% (inactive); under `Cn1c(C(=O)NCC2CCCO2)cc2c(=O)n(C)c3ccccc3c21` (stereo not given), 0% (inactive).
The figure for `Oc1ccc(-c2onc(C(F)(F)F)c2-c2cscn2)c(O)c1` is 2% (inactive).
Take `Cc1cc(C(C)(C)C)cc(C)c1CC1=NCCN1`: the inhibition was 0% (inactive).
`O=C(/C=C/c1ccccc1)c1ccccc1`: the inhibition is 0% (inactive).
In the case of `Cc1ccsc1C(C(=O)NC1CCCCC1)N(C(=O)Cc1cccs1)C1CC1` (stereo not given), the inhibition is 0% (inactive).
On to `COc1ccc(-n2ncc3c(NCCCN4CCOCC4)ncnc32)cc1`, for which the inhibition is 6% (inactive).
On to `COc1ccc(OC)c(C2=NOC(C(=O)Nc3c(C)n(C)n(-c4ccccc4)c3=O)C2)c1` (stereo not given), for which the inhibition is 2% (inactive).
As to `c1ccc2c(NC3CCCC3)nnc(NC3CCCC3)c2c1`, the inhibition was 0% (inactive).
`CCOC(=O)CSc1nc2cc(C(=O)NCc3ccco3)ccc2c(=O)n1C1CCCCC1`: the inhibition was 0% (inactive).
Turning to `O=C(Nc1cccnc1)c1cc2c(ccc3ccccc32)o1`, the inhibition was 0% (inactive).
As to `CCC(C)(C)NC(=O)C(c1ccco1)N(C(=O)Cn1nnc2ccccc21)c1ccc2c(c1)OCO2` (stereo not given), the inhibition is 0% (inactive).
For `CC(=O)c1cccc(NC(=O)N2CCCc3ccccc32)c1`, the inhibition was 1% (inactive).
In the case of `COc1ccc(C2C(C(C)=O)=C(C)N=c3s/c(=C/c4ccc5c(c4)OCO5)c(=O)n32)cc1` (stereo not given), the inhibition is 0% (inactive).
Consider `CC(C)(C)OC(=O)N1CCC(C(=O)N2CCCCCC2)CC1`, for which the inhibition is 5% (inactive).
Turning to `CCOC(=O)N1CCC(NC(=O)c2ccc(OC)c(CN3CC(=O)N4CCCC4C3=O)c2)CC1` (stereo not given), the inhibition is 0% (inactive).
In the case of `CCOC(=O)c1cc(CC)sc1NC(=O)COC`, the inhibition is 7% (inactive).
Take `CCOC(=O)CSc1nc2cc(C(=O)NCc3ccco3)ccc2c(=O)n1-c1ccc(F)cc1`: the inhibition was 3% (inactive).
Take `CC1(C)CNC(=O)c2sc(N3CCOCC3)nc2C1`: the inhibition was 0% (inactive).
Take `C#CCOC(=O)C1C2C=CC(C2)C1C(=O)O` (stereo not given): the inhibition was 1% (inactive).
`O=C(NCc1ccc2c(c1)OCO2)c1cccc2c1C(=O)N(C1CCCCC1)C2`: the inhibition is 5% (inactive).
The figure for `CCOc1ccc(-c2noc(-c3ccncc3)n2)cc1OCC` is 4% (inactive); for `COCC(C)NC(=O)CCS(=O)(=O)c1nc(-c2ccc(OC)cc2)cc(C(F)(F)F)n1` (stereo not given) it is 0% (inactive).
On to `CCOC(=O)N1CCN(C(=O)COc2ccc(Br)cc2Cl)CC1`, for which the inhibition was 0% (inactive).
With `Cc1ccc(-c2noc(CCC(=O)NC3CCCc4ccccc43)n2)cc1` (stereo not given), the inhibition was 2% (inactive).

These data come from PubChem BioAssay.
